Data reported in PubChem BioAssay (Tox21).
Inconclusive results are not listed. Active and inactive are the calls of the source. Unless noted, calls follow the shape of the dose curve; as a rule, active = well fitted curve in the direction sought with a large enough effect in the repeat runs; inconclusive = weak or mixed curves; inactive = no such curve, though single readings can be large; an effect the other way counts as inactive or inconclusive.

Columns and labels:
[1] = qHTS assay to identify small molecule antagonists of the androgen receptor (AR) signaling pathway using the MDA cell line in the presence of 0.5 nM R1881 - cell viability counter screen (AID 1259242); also: nearly all actives have a fitted effect of over 45% in size; also: potency is read from the fitted curve at half-maximal effect
Procedure, shortened: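 MDA-kb2 cells (human breast carcinoma, stably carrying MMTV-luciferase reporter) were exposed to compounds with 0.5 nM R1881 (final) for 16 hr at 37C, 0% CO2; viability then read as live-cell protease fluorescence (CellTiter-Fluor, 30 min) in the same wells.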

[2] = molecular target: Androgen receptor (Homo sapiens) (UniProt P10275); experiment: qHTS assay to identify small molecule antagonists of the androgen receptor (AR) signaling pathway using the MDA cell line in the presence of 0.5 nM R1881 (AID 1259243); also: potency is read from the fitted curve at half-maximal effect; nearly all actives have a fitted effect of over 50% in size
Procedure, shortened: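 MDA-kb2 human breast carcinoma cells carrying an MMTV-luciferase reporter (AR- and GR-responsive) were plated, rested 5 hr at 37C, dosed with compounds, then stimulated with 0.5 nM R1881 (final) for 16 hr; luminescence was read after ONE-Glo.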

[3] = molecular target: Estrogen receptor (Homo sapiens) (UniProt P03372); experiment: qHTS assay to identify small molecule antagonists of the estrogen receptor alpha (ER-alpha) signaling pathway using the BG1 cell line in the presence of 0.1 nM 17-beta-estradiol (AID 1259244); also: potency is read from the fitted curve at half-maximal effect; nearly all actives have a fitted effect of over 50% in size
Procedure, shortened: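 VM7Luc4E2 cells (endogenous full-length ER-alpha, stable 4xERE-luciferase) were grown 5 days in phenol red-free medium with charcoal-stripped FBS, then exposed 22 h at 37C to compounds plus 0.1 nM (final) 17beta-estradiol; ONE-Glo luminescence read-out.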

[4] = qHTS assay to identify small molecule HDAC inhibitors (AID 1259364); also: top concentration of the series differs between compounds; % is scaled to controls: 0 for no effect and ±100 for the full control effect; nearly all actives have a fitted effect of over 45% in size
Procedure, shortened: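 Wild-type HCT-116 cells were plated overnight, exposed to compounds for 2 h at 37 °C, then given HDAC-Glo class I/II luminogenic reagent for 30 min at room temperature before luminescence was read.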

[5] = qHTS assay to identify small molecule HDAC inhibitors - cell viability counter screen (AID 1259365); also: nearly all actives have a fitted effect of over 50% in size; also: potency is read from the fitted curve at half-maximal effect
Procedure, shortened: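 To flag cytotoxic hits, 1,500 wild-type HCT-116 cells per well, plated the day before, receive test compounds for 2hr at 37 C before CellTiter-Glo reagent and a luminescence read.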

[6] = qHTS assay to identify small molecule agonists of the sonic hedgehog signaling (Shh) pathway - cell viability counter screen (AID 1259366); also: nearly all actives have a fitted effect of over 50% in size; also: potency is read from the fitted curve at half-maximal effect
Procedure, shortened: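 Fluorescence from CellTiter-Fluor reports live cells in this counter screen. NIH/3T3-derived Gli1-Luc reporter cells receive test compounds for 24hr at 37C; reagent goes in at 23hr.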

[7] = qHTS assay to identify small molecule antagonists of the sonic hedgehog signaling (Shh) pathway - cell viability counter screen (AID 1259367); also: potency is read from the fitted curve at half-maximal effect; nearly all actives have a fitted effect of over 55% in size
Procedure, shortened: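 NIH/3T3-derived Gli1-Luc reporter cells (2,000 per well) rested 4 hr at 37 C, then received DMSO compounds plus conditioned medium. After 23 hr of treatment, CellTiter-Fluor was added for 1 hr at 37C and fluorescence read.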

[8] = qHTS assay to identify small molecule agonists of the sonic hedgehog signaling (Shh) pathway (AID 1259368; calls by dose curve; also: series mostly up to about 92 µM; % is scaled to controls: 0 for no effect and ±100 for the full control effect; nearly all actives have a fitted effect of over 15% in size)
Procedure, shortened: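 NIH/3T3-derived 3T3Gli1-Luc cells carrying a stably integrated Gli1 response element–firefly luciferase reporter were plated, left 4 hr at 37 C, then given compounds in DMSO for 24 hr. Luminescence was read 30 min after adding luciferase reagent.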

[9] = qHTS assay to identify small molecule antagonists of the sonic hedgehog signaling (Shh) pathway (AID 1259369; calls by dose curve; also: potency is read from the fitted curve at half-maximal effect; nearly all actives have a fitted effect of over 45% in size)
Procedure, shortened: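 NIH/3T3-derived 3T3Gli1-Luc cells with stably integrated Gli1-Luc reporter were preincubated 4hr at 37 C, then given compounds in DMSO plus Shh conditioned medium and incubated 24hr. Firefly luciferase luminescence read after 30min reagent at room temperature.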

[10] = qHTS assay to identify small molecule agonists of the estrogen receptor beta (ER-beta) signaling pathway - cell viability counter screen (AID 1259380); also: potency is read from the fitted curve at half-maximal effect; nearly all actives have a fitted effect of over 30% in size
Procedure, shortened: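 ER-beta-UAS-bla HEK293T cells in medium with 2% charcoal-stripped FBS were preincubated 6 hr at 37C, dosed with compound in DMSO for 16 hr, then after the bla read, CellTiter-Glo was added for 30 min at room temperature; luminescence recorded.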

[11] = molecular target: Androgen receptor (Homo sapiens) (UniProt P10275); experiment: qHTS assay to identify small molecule agonists of the androgen receptor (AR) signaling pathway in the presence of an antagonist (AID 1259381; calls by dose curve; also: % is scaled to controls: 0 for no effect and ±100 for the full control effect; nearly all actives have a fitted effect of over 15% in size)
Procedure, shortened: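 MDA-kb2 human breast carcinoma cells carrying an MMTV-luciferase reporter (AR- and GR-responsive) were treated with compounds at 15 concentrations plus 3.0uM final nilutamide for 16hr at 37C without CO2; luminescence was read after ONE-Glo addition.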

[12] = qHTS assay to identify small molecule antagonists of the estrogen receptor beta (ER-beta) signaling pathway - cell viability counter screen (AID 1259382); also: nearly all actives have a fitted effect of over 55% in size; also: potency is read from the fitted curve at half-maximal effect
Procedure, shortened: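 ER-beta-UAS-bla HEK293T cells (2,000/well, 2% charcoal-stripped FBS) were pre-incubated 6 hr at 37C, then given compound plus 1nM final 17-beta-estradiol for 16 hr. Viability was read in the same wells by CellTiter-Glo luminescence after 30 min at room temperature.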

[13] = molecular target: Estrogen receptor (Homo sapiens) (UniProt P03372); experiment: qHTS assay to identify small molecule agonists of the estrogen receptor alpha (ER-alpha) signaling pathway in the presence of an antagonist (AID 1259383; calls by dose curve; also: top concentration of the series differs between compounds; % is scaled to controls: 0 for no effect and ±100 for the full control effect; nearly all actives have a fitted effect of over 15% in size)
Procedure, shortened: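 VM7Luc4E2 cells (endogenous full-length ER-alpha, 4×ERE-luciferase) were precultured 5 days in phenol red-free medium with 10% charcoal-stripped FBS, given 10.0nM ICI-182,780 (final), then treated with compounds at 15 concentrations for 22hr at 37C; luminescence read with ONE-Glo.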

[14] = qHTS assay to identify small molecule agonists or antagonists of the thyroid stimulating hormone receptor (TSHR) signaling pathway - wild type cell line counter screen (AID 1259384; calls by dose curve; also: % is scaled to controls: 0 for no effect and ±100 for the full control effect)
Procedure, shortened: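 Wild-type HEK293 cells were plated 18 h at 37 C/5% CO2, pin-dosed with compound plus Ro20-1724 medium, held 30 min at room temperature, then given cAMP-d2 and anti-cAMP-cryptate; fluorescence was read after 1 h. Fifteen concentrations, triplicate.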

[15] = molecular target: Thyrotropin receptor (Homo sapiens) (UniProt P16473); experiment: qHTS assay to identify small molecule antagonists of the thyroid stimulating hormone receptor (TSHR) signaling pathway (AID 1259385; calls by dose curve; also: nearly all actives have a fitted effect of over 20% in size; also: potency is read from the fitted curve at half-maximal effect; as to activity change, negative = inhibition: % is scaled to controls: 0 for no effect and ±100 for the full control effect)
Procedure, shortened: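 TSHR-HEK293 cells were plated and held 18 h at 37C/5% CO2, then given compound plus Ro20-1724 and stimulated with TSH at 1.5 ng/mL final. After 30 min at room temperature, cAMP was detected with cAMP-d2/anti-cAMP-cryptate (1 h) by fluorescence.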

[16] = qHTS assay to identify small molecule phospholipidosis (PLD) inducers (AID 1259344; active = well fitted curve in the direction sought with a large enough effect; an effect the other way counts as inactive or inconclusive; also: % is scaled to controls: 0 for no effect and ±100 for the full control effect)
Procedure, shortened: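 HepG2 cells on collagen I, attached 4 h at 37 C, were co-treated with compound and LipidTOX Red dye for 24 h at 37 C, then fixed with paraformaldehyde plus Hoechst 33342 and imaged by high-content microscopy for phospholipid accumulation.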

[17] = molecular target: Estrogen receptor beta (Homo sapiens) (UniProt Q92731); experiment: qHTS assay to identify small molecule antagonists of the estrogen receptor beta (ER-beta) signaling pathway (AID 1259378; active = well fitted inhibition curve with a large enough effect in the signal ratio in the repeat runs, not every such curve was filed as active; the % refers to the signal ratio; also: potency is read from the fitted curve at half-maximal effect)
Procedure, shortened: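 ER-beta-UAS-bla HEK293T (GripTite) cells in 2% charcoal-stripped FBS medium were preincubated 6 hr at 37C, dosed with compound, then stimulated with 1 nM E2 (final) for 16 hr; beta-lactamase reporter read by B/G FRET fluorescence after 2 hr substrate loading.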

[18] = qHTS assay to identify small molecule agonists of the androgen receptor (AR) signaling pathway in the presence of an antagonist - cell viability counter screen (AID 1259379); also: potency is read from the fitted curve at half-maximal effect; nearly all actives have a fitted effect of over 25% in size
Procedure, shortened: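 MDA-kb2 human breast carcinoma cells (stable MMTV-luciferase, AR/GR responsive) were seeded 3,000 cells/well, pre-incubated 5 hr at 37C without CO2, then given 3.0uM nilutamide and compounds at 15 concentrations for 16 hr. Viability was read by CellTiter-Fluor fluorescence.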

[19] = molecular target: Estrogen receptor beta (Homo sapiens) (UniProt Q92731); experiment: qHTS assay to identify small molecule agonists of the estrogen receptor beta (ER-beta) signaling pathway (AID 1259377; active = well fitted activation curve with a large enough effect in the signal ratio in the repeat runs, not every such curve was filed as active; the % refers to the signal ratio; also: % is scaled to controls: 0 for no effect and ±100 for the full control effect)
Procedure, shortened: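 Screening used GripTite ER-beta-UAS-bla cells held in 2% charcoal-stripped FBS medium. After overnight (16 hr) compound incubation at 37C, beta-lactamase activity was detected with a FRET substrate by fluorescence.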

Chain of Estrogen receptor (Homo sapiens) (P03372 whole entry, looked up): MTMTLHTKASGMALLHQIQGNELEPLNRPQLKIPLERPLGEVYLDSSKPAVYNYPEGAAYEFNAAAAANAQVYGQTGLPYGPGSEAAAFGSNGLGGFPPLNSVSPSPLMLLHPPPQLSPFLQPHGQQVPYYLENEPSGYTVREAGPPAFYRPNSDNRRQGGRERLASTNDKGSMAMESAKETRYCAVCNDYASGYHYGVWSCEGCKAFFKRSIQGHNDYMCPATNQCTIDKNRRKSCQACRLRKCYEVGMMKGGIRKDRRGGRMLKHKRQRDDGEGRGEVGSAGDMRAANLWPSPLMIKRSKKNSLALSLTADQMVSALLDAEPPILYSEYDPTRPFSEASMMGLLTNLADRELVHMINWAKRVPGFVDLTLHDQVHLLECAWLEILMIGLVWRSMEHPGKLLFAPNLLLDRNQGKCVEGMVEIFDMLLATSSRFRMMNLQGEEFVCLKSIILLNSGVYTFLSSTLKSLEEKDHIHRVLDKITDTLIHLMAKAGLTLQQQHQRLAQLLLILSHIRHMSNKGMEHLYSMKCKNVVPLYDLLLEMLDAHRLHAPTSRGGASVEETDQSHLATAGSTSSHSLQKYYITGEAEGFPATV
Chain of Thyrotropin receptor (Homo sapiens) (P16473 whole entry, looked up): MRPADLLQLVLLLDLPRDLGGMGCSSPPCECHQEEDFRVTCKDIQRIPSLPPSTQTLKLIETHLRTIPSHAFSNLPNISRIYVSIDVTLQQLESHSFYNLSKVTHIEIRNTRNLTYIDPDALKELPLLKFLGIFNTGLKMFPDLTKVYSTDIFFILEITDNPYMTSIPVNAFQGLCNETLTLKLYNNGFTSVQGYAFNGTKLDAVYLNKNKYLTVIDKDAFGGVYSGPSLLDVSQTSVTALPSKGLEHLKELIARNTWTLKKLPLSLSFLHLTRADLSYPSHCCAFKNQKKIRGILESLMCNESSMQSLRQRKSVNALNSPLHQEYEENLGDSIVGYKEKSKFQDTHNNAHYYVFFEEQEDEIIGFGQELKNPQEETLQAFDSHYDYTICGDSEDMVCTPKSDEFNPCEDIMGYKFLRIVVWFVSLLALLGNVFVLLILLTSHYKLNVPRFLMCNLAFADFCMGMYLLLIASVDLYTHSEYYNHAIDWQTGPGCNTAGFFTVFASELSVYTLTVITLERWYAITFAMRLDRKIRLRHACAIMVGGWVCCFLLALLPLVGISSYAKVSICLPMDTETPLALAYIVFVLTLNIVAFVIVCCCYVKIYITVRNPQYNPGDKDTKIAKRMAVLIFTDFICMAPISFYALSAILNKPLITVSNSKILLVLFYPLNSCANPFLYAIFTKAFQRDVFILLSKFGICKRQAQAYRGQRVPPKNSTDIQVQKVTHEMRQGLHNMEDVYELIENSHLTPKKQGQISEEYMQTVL
Chain of Androgen receptor (Homo sapiens) (P10275 whole entry, looked up): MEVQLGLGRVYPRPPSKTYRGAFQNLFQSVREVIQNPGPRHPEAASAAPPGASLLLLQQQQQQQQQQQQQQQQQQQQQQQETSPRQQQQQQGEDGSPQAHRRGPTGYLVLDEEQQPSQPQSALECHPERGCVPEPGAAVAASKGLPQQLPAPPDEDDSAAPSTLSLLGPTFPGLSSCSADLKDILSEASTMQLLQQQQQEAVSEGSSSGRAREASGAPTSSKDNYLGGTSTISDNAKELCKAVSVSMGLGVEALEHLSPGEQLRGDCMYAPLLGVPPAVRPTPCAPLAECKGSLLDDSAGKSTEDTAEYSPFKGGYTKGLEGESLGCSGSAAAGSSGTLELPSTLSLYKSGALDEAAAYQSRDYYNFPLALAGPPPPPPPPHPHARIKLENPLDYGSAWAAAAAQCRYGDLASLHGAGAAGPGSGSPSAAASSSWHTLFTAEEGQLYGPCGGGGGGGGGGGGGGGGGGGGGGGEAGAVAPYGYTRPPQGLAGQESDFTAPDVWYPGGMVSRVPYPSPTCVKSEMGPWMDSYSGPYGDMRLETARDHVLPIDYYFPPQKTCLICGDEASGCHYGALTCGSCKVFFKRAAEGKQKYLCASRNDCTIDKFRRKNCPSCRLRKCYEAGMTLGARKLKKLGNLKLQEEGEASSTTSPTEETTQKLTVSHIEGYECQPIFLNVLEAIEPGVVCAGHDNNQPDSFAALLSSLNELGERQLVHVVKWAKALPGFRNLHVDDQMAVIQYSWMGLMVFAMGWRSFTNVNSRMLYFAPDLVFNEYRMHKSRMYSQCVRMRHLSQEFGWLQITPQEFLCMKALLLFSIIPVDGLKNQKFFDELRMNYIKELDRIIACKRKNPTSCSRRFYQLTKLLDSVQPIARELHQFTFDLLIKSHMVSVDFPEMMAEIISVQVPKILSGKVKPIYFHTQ
Chain of Estrogen receptor beta (Homo sapiens) (Q92731 whole entry, looked up): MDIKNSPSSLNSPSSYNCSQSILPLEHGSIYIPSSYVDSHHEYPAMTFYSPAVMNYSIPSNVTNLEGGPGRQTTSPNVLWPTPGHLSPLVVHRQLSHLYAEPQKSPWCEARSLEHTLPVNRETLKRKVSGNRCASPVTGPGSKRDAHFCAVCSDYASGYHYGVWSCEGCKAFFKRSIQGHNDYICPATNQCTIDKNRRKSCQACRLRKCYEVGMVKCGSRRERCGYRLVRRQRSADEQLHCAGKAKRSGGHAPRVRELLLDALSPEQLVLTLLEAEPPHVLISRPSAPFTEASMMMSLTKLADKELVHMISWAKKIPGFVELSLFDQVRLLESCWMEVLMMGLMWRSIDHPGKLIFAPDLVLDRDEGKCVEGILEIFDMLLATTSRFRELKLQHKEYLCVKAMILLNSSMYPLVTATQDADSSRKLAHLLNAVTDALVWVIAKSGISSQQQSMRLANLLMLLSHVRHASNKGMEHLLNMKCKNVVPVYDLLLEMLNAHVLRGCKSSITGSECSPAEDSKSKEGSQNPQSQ

CCCCCCCCCCCCCCCCCC[N+](C)(C)Cc1ccccc1
inactive: Potency [4] | Potency [8] | Potency [11] | Potency [13] | outcome [14] | Potency [15]
active: Potency [1] 49 µM | Potency [2] 17.4 µM | Potency [3] 55 µM | Potency [5] 61.7 µM | Potency [6] 24.6 µM | Potency [7] 30.9 µM | Potency [9] 0.155 µM | Potency [10] 24.6 µM | Potency [12] 27.6 µM

O=C(OC[C@H]1O[C@@H](OC(=O)c2cc(O)c(O)c(OC(=O)c3cc(O)c(O)c(O)c3)c2)[C@H](OC(=O)c2cc(O)c(O)c(OC(=O)c3cc(O)c(O)c(O)c3)c2)[C@@H](OC(=O)c2cc(O)c(O)c(OC(=O)c3cc(O)c(O)c(O)c3)c2)[C@@H]1OC(=O)c1cc(O)c(O)c(OC(=O)c2cc(O)c(O)c(O)c2)c1)c1cc(O)c(O)c(OC(=O)c2cc(O)c(O)c(O)c2)c1
active: Potency [6] 11.7 µM | Potency [7] 6.57 µM | Potency [9] 5.22 µM
inactive: Potency [16] | activity change, negative = inhibition [4] 4.81% [at 19 µM] | activity change, negative = cytotoxicity [5] -4.93% [at 19 µM] | activity change [8] -2.95% [at 18.9 µM, stronger effect = higher value] | activity change, negative = cytotoxicity [12] -6.33% [at 19 µM]

CCN(CC)CCNC(=O)c1c(C)[nH]c(/C=C2\C(=O)Nc3ccc(F)cc32)c1C
inactive: Potency [4] | Potency [5] | Potency [8]
active: Potency [6] 5.96 µM | Potency [7] 13.3 µM | Potency [9] 3.35 µM | Potency [17] 33.5 µM | Potency [18] 29.8 µM | Potency [10] 11.9 µM | Potency [12] 11.9 µM

O=C(Nc1ccc(Oc2ccc(Cl)cc2)c(Cl)c1)c1cc(I)cc(I)c1O
active: Potency [9] 29.8 µM | Potency [10] 11.9 µM
inactive: Potency [1] | Potency [16] | Potency [4] | Potency [5] | Potency [6] | Potency [8] | outcome [14] | Potency [15]

CCCCc1oc2ccc(NS(C)(=O)=O)cc2c1C(=O)c1ccc(OCCCN(CCCC)CCCC)cc1
inactive: Potency [16] | Potency [4] | Potency [5] | Potency [8] | outcome [14]
active: Potency [6] 21.1 µM | Potency [7] 26.6 µM | Potency [9] 2.98 µM | Potency [18] 21.1 µM | Potency [10] 11.9 µM | Potency [12] 10.6 µM | Potency [15] 29.8 µM

N#CSc1ccc(N)c([N+](=O)[O-])c1
inactive: Potency [4] | Potency [5] | Potency [8] | Potency [11] | Potency [13] | outcome [14]
active: Potency [2] 30.8 µM | Potency [6] 69 µM | Potency [9] 12.3 µM | Potency [17] 19.4 µM | Potency [18] 54.8 µM | Potency [15] 61.5 µM

CC(C)(C)c1ccc(C(=O)CCCN2CCC(OC(c3ccccc3)c3ccccc3)CC2)cc1
active: Potency [1] 21.1 µM | Potency [6] 26.6 µM | Potency [9] 11.9 µM | Potency [17] 13.3 µM | Potency [10] 18.8 µM | Potency [12] 23.7 µM
inactive: Potency [4] | Potency [5] | Potency [8] | Potency [19] | outcome [14] | Potency [15]
